{"source": "PubChem BioAssay AID1578", "about": "(Sanford-Burnham Center for Chemical Genomics, 2009)", "note": "Several values for one entry are separate records, joined by “and”; a condition that tells them apart may be missing. Equal entries are not always repeated. About 3,000 (1%) of roughly 290,000 compounds were called active. Cut-off read from the data, not from the text of the source: active = inhibition mostly above about 36% (no sharp cut-off); inactive = mostly below about 34%. The list comes from a sample in which actives are over-represented; it also holds similar structures and randomly drawn compounds. Where a structure was tested more than once in an assay, its records may differ in their call.", "data": [{"test": "NOD1 signaling inhibitors, primary screen, cell-based, luminescence, uHTS (AID 1578);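 note: HEK-293T reporter cells stimulated with the NOD1 agonist gamma-tri-DAP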", "settings": "NOD1-driven NF-kB luciferase reporter cells, at 4 µM, stronger effect = higher value", "values": [{"smiles": "CCNC(=O)Nc1cc2nc(C)n(Cc3ccc(Br)cc3)c2nc1C", "inhibition": "24.1% (inactive)"}, {"smiles": "Cc1cc(N2CC(C(=O)Nc3nccs3)CC2=O)ccc1C(C)C", "note": "(configuration not stated)", "inhibition": "-22.4% (inactive)"}, {"smiles": "COc1ccc(CNC(=O)c2cc3cccc(OC)c3oc2=N)cc1", "inhibition": "4.1% (inactive)"}, {"smiles": "Cc1ccc(-c2nnn(CC(=O)N(Cc3ccccc3F)C(C(=O)NC3CCCC3)c3ccncc3)n2)o1", "note": "(configuration not stated)", "inhibition": "-44.1% (inactive)"}, {"smiles": "CCC(=O)Nc1c2c(nn1-c1ccccc1)CSC2", "inhibition": "-26% (inactive)"}, {"smiles": "Cc1ccc(C(NC(=O)N2CCCCC2)=C(Cl)Cl)cc1F", "inhibition": "74% (active)"}, {"smiles": "Cc1ccc(-c2cn3cc(C)ccc3n2)cc1", "inhibition": "92.4% (active)"}, {"smiles": "N#C/C(=C(/O)COC(=O)c1ccccc1O)c1nc2ccccc2s1", "inhibition": "16.3% (inactive)"}, {"smiles": "CCn1nc(NC(=O)c2cccnc2)c2cc3cccc(C)c3nc21", "inhibition": "-11.6% (inactive)"}, {"smiles": "O=C(Nn1cc(C(=O)Nc2ccc(F)cc2F)c2ccccc2c1=O)c1cnccn1", "inhibition": "-21.1% (inactive)"}, {"smiles": "CCCCc1n[nH]c2c1/C(=N/O)CC(C)(C)C2", "inhibition": "-12.1% (inactive)"}, {"smiles": "Cc1ccc2nc(Cl)c3nnnn3c2c1", "inhibition": "83.8% (active)"}, {"smiles": "O=C(Cc1ccc(Cl)cc1Cl)Nc1ccncc1", "inhibition": "42.8% (inactive)"}, {"smiles": "C=CCN1C(=O)N/C(=C/c2ccc(C)o2)C1=O", "inhibition": "-35.1% (inactive)"}, {"smiles": "Fc1ccc(CNCC2CCCO2)cc1", "note": "(configuration not stated)", "inhibition": "2.2% (inactive)"}, {"smiles": "COc1ccc(NC(=O)CSc2nc3nc(-c4cccs4)cc(C(F)(F)F)c3c(=O)[nH]2)c(OC)c1", "inhibition": "31.6% (inactive)"}, {"smiles": "Cc1cc(C)c2sc(N(CCN(C)C)C(=O)c3ccc4ccccc4c3)nc2c1", "inhibition": "-10.4% (inactive)"}, {"smiles": "CCOC(=O)/C=C/C(=O)Nc1ccc(Oc2ccccc2)cc1", "inhibition": "6.8% (inactive)"}, {"smiles": "Oc1[nH]c2ccc(Br)cc2c1N=NC(=S)Nc1ccc(F)cc1", "inhibition": "-7.9% (inactive)"}, {"smiles": "Cc1cccc(-n2ncc3c(N(C)Cc4ccccc4)ncnc32)c1", "inhibition": "2.1% (inactive)"}, {"smiles": "COc1ccc(C(=O)NCS(=O)(=O)c2ccc(C)cc2)cc1", "inhibition": "7.7% (inactive)"}, {"smiles": "O=C(CCS(=O)(=O)c1cc2c(cc1Cl)NC(=O)CO2)NCc1ccc(F)cc1", "inhibition": "-25.6% (inactive)"}, {"smiles": "C/C(=N\\NC(=O)C1CC1)c1ccc(C(C)(C)C)cc1", "inhibition": "-39.6% (inactive)"}, {"smiles": "COC(=O)c1ccccc1NC(=O)CN1CCN(Cc2ccccc2)CC1", "inhibition": "1.4% (inactive)"}, {"smiles": "COc1ccc(CCNC(=O)c2cccs2)cc1OC", "inhibition": "-51.6% (inactive)"}, {"smiles": "N#CCn1cnc2sc(-c3ccccc3)cc2c1=O", "inhibition": "-27.8% (inactive)"}, {"smiles": "Cc1sc2nc(CSCC(=O)N(CCC#N)c3ccccc3)[nH]c(=O)c2c1C", "inhibition": "-2.8% (inactive)"}, {"smiles": "CCN(CC)CC(=O)c1c[nH]c2ccc(C)cc12", "inhibition": "-11.4% (inactive)"}, {"smiles": "COc1cccc(/C=N/N(C)C2=NS(=O)(=O)c3ccccc32)c1O", "inhibition": "-15.4% (inactive)"}, {"smiles": "NC(=O)c1ccccc1NC(=O)Cc1cccs1", "inhibition": "-10.4% (inactive)"}, {"smiles": "Clc1nccnc1-c1ccccc1", "inhibition": "-25.1% (inactive)"}, {"smiles": "CC(=O)c1cccc(NC(=O)c2ccc3c(Cl)c4c(nc3c2)CCCC4)c1", "inhibition": "-3.3% (inactive)"}, {"smiles": "CC(C)N=c1scc(-c2cccs2)n1/N=C/c1ccc(O)c(O)c1O", "inhibition": "54.6% (inactive)"}, {"smiles": "Cc1nccn1CCCNC(=O)C1CCC(=O)N(Cc2ccccc2F)C1", "note": "(configuration not stated)", "inhibition": "-13.5% (inactive)"}, {"smiles": "O=C(NCc1cccnc1)c1ccc(-c2ccccc2[N+](=O)[O-])o1", "inhibition": "-24.4% (inactive)"}, {"smiles": "CNCCCC1Sc2ccccc2Oc2ccccc21", "note": "(configuration not stated)", "inhibition": "-31.7% (inactive)"}, {"smiles": "Cc1[nH]n(-c2ncc(-c3ccccc3)s2)c(=O)c1C(c1ccc(Br)cc1)C(C#N)C#N", "note": "(configuration not stated)", "inhibition": "32.7% (inactive)"}, {"smiles": "CC(=O)Nc1ccc(S(=O)(=O)Nc2ccc3c(c2)OCCO3)cc1", "inhibition": "-25% (inactive)"}, {"smiles": "Cc1cccc(NC(=S)NC(=O)c2oc3ccccc3c2C)n1", "inhibition": "-35.5% (inactive)"}, {"smiles": "C#CCn1cc(/C=N/NC(=O)c2cc3ccccc3o2)c2ccccc21", "inhibition": "-7.9% (inactive)"}, {"smiles": "CCOC(=O)Cn1cc(/C=N/NC(=O)c2cc3ccccc3o2)c2ccccc21", "inhibition": "35.8% (active)"}, {"smiles": "Cc1ccc(NC(=O)c2nc(S(=O)(=O)Cc3ccccc3)ncc2Cl)cc1", "inhibition": "34.5% (inactive)"}, {"smiles": "CC1=C(C(=O)N2CCOCC2)C(c2ccc(-c3ccccc3)cc2)NC(=S)N1", "note": "(configuration not stated)", "inhibition": "-25.1% (inactive)"}, {"smiles": "c1ccc(CCNc2ncnc3nc[nH]c23)cc1", "inhibition": "16.7% (inactive)"}, {"smiles": "CC1CC(=O)C2=C(C1)Nc1ccccc1N=C2", "note": "(configuration not stated)", "inhibition": "11.1% (inactive)"}, {"smiles": "CCC(=O)N1CCc2cc(S(=O)(=O)NCCC(=O)N3CCN(c4ccccc4)CC3)ccc21", "inhibition": "-26.5% (inactive)"}, {"smiles": "COc1cc(NC(=O)CN2C(=O)CN(C)C2=O)c(C)cc1[N+](=O)[O-]", "inhibition": "-27.7% (inactive)"}, {"smiles": "Cn1c(Sc2ccccc2Cl)c(C=O)c2ccccc21", "inhibition": "41.9% (inactive)"}, {"smiles": "O=C(COc1ccc(Cl)cc1Cl)NNC(=S)NC(=O)c1ccco1", "inhibition": "-10.8% (inactive)"}, {"smiles": "COC(=O)c1ccc(CN2C(=O)NC3(CCC(C)CC3)C2=O)cc1", "note": "(configuration not stated)", "inhibition": "-51.8% (inactive)"}, {"smiles": "Cc1cccc(Cc2cnc(N3C(=N)SC(c4ccccc4)C3=O)s2)c1", "note": "(configuration not stated)", "inhibition": "95.5% (active)"}, {"smiles": "COc1ccc(N2CCN(C(CNC(=O)C(=O)NCc3ccc4c(c3)OCO4)c3ccco3)CC2)cc1", "note": "(configuration not stated)", "inhibition": "-7.2% (inactive)"}, {"smiles": "C/C(=N\\N=C(/N)SC1CC(=O)N(c2ccc(Br)cc2)C1=O)c1cccs1", "note": "(configuration not stated)", "inhibition": "87.7% (active)"}, {"smiles": "O=C(Nc1ccc(Cl)c(Cl)c1)Nc1nnc(CSc2ccccc2)s1", "inhibition": "74.5% (active)"}, {"smiles": "CN(CC(=O)Nc1ccccc1Cl)C(=O)c1cc(=O)[nH]c2ccccc12", "inhibition": "-12.4% (inactive)"}, {"smiles": "Cc1nc(C(=O)NCc2ccccc2)sc1C1(C)CC(c2cccc([N+](=O)[O-])c2)=NO1", "note": "(configuration not stated)", "inhibition": "-0.1% (inactive)"}, {"smiles": "COc1ccc(CNCCC(c2ccccc2)c2ccc(OC(C)C)cc2)cc1OC", "note": "(configuration not stated)", "inhibition": "-3.1% (inactive)"}, {"smiles": "COc1ccc(C(=O)Nc2cc(-c3nn4c(C)nnc4s3)ccc2C)cc1", "inhibition": "-18.2% (inactive)"}, {"smiles": "O=C(O)C1CC1(c1ccccc1)c1ccccc1", "note": "(configuration not stated)", "inhibition": "-21.6% (inactive)"}, {"smiles": "Cc1nc(Cl)c2c(n1)NC(=O)CO2", "inhibition": "0.5% (inactive)"}, {"smiles": "O=C(O)c1cc(-c2ccco2)nc2ccc(Br)cc12", "inhibition": "75.3% (active) and -18.2% (inactive)"}, {"smiles": "C=CCn1c(SCCOc2ccc(OC)cc2)nnc1C(C)NC(=O)c1ccc(OC)cc1", "note": "(configuration not stated)", "inhibition": "5.8% (inactive)"}, {"smiles": "O=C(NCCc1ccccc1)C1CCC(=O)N1CCc1ccccc1", "note": "(configuration not stated)", "inhibition": "2% (inactive)"}, {"smiles": "Brc1ccc(OCc2ccccc2)c(CNCc2ccncc2)c1", "inhibition": "44.1% (inactive)"}, {"smiles": "C/C(CC(=O)Nc1ccc2c(c1)OCCO2)=N\\NC(=O)Cc1ccc(Cl)cc1", "inhibition": "-8.8% (inactive)"}, {"smiles": "Cc1ccc(C(C(=O)NC2CCCC2)N(C(=O)Cc2cccs2)c2ccc3c(c2)OCCO3)cc1", "note": "(configuration not stated)", "inhibition": "-7.5% (inactive)"}, {"smiles": "CCN1CCS/C1=C/C=C/C1=[N+](CC)CCS1", "inhibition": "14% (inactive)"}, {"smiles": "O=C(COc1ccccc1)Nc1nc(-c2ccc(S(=O)(=O)N3CCOCC3)cc2)cs1", "inhibition": "3.4% (inactive)"}, {"smiles": "Cc1ccnc(NC(=O)/C=C/c2ccccc2[N+](=O)[O-])c1", "inhibition": "-40.4% (inactive)"}, {"smiles": "CC(O)c1nc2ccccc2n1CC(=O)N1CCN(c2ccccc2)CC1", "note": "(configuration not stated)", "inhibition": "-27.8% (inactive)"}, {"smiles": "Nc1c(-c2ccccc2)c(CSc2nc3ccccc3[nH]2)nn1-c1cccc(Cl)c1", "inhibition": "79.7% (active)"}, {"smiles": "CCN(C(=O)/C=C/c1ccc(OC)cc1)C1CCCCC1", "inhibition": "-18.8% (inactive)"}, {"smiles": "COc1ccccc1/C=C/c1ccc2cccc(O)c2n1", "inhibition": "-8.4% (inactive)"}, {"smiles": "CCCCC(=O)N/N=C(/C)C1=C(C)C(C)(C)OC1=O", "inhibition": "-20.4% (inactive)"}, {"smiles": "COc1cccc(NC(=O)Nc2nc(SC(C)(C)C)ns2)c1", "inhibition": "40.2% (inactive)"}, {"smiles": "O=C(NC(=S)Nc1nc(-c2cccc([N+](=O)[O-])c2)cs1)c1ccccc1Cl", "inhibition": "-36.4% (inactive)"}, {"smiles": "CCOC(=O)c1c(C)sc2c1N(C(C)=O)c1cc(Cl)ccc1S2", "inhibition": "25.7% (inactive)"}, {"smiles": "CC1(C)CC(=O)C(C2=NC(C)(C)Cc3ccccc32)=C(O)C1", "inhibition": "-9.1% (inactive)"}, {"smiles": "CCCC(=O)c1ccc2c(c1)OCCO2", "inhibition": "1.3% (inactive)"}, {"smiles": "COCCCNC(=S)N1CCN(S(C)(=O)=O)CC1", "inhibition": "-18.9% (inactive)"}, {"smiles": "CCn1c(SCC(=O)N2CCCc3ccccc32)nc2ccccc2c1=O", "inhibition": "-37.5% (inactive)"}, {"smiles": "COc1ccc(N(Cc2ccccc2)C(=O)CSc2nnc(Cn3nnc4ccccc43)o2)cc1", "inhibition": "-12.4% (inactive)"}, {"smiles": "CCCn1c(=N)n(CC(O)c2ccco2)c2ccccc21", "note": "(configuration not stated)", "inhibition": "1.5% (inactive)"}, {"smiles": "O=C(c1ccccc1)N1CCN2C(=O)c3ccccc3C12c1ccc(Cl)cc1", "note": "(configuration not stated)", "inhibition": "-44.9% (inactive)"}, {"smiles": "Cc1cccc(-n2c(C)cc(C(=O)NC3CCCCC3)c2C)c1", "inhibition": "-17.7% (inactive)"}, {"smiles": "Cc1ccc(N2C(=O)C3C(c4ccccc4)N4CCCN4C3(C)C2=O)cc1", "note": "(configuration not stated)", "inhibition": "-27.5% (inactive)"}, {"smiles": "CCOc1ccccc1NC(=O)c1ccc(CN2CCc3ccccc3C2)cc1", "inhibition": "25.2% (inactive)"}, {"smiles": "Cc1ccc(Nc2nc(CSc3nnc(-c4cccnc4)n3-c3ccccc3C)cs2)cc1", "inhibition": "87% (active)"}, {"smiles": "O=C(/C=C/c1ccccc1)Nc1ccc2c(c1)OCCO2", "inhibition": "-2.7% (inactive)"}, {"smiles": "CCCC(=O)Nc1nc2c(s1)COc1ccccc1-2", "inhibition": "48.7% (inactive)"}, {"smiles": "Cc1ccc2[nH]cc(C(=O)CN3CCN(c4ccccn4)CC3)c2c1", "inhibition": "-23% (inactive)"}, {"smiles": "Cc1cc(C)nc(NC(=O)Cc2ccc([N+](=O)[O-])cc2)c1", "inhibition": "-15.5% (inactive)"}]}]}
